Sm TGR inh – inhibitors of Schistosoma mansoni thioredoxin glutathione reductase | purified TGR, DTNB reduction, TNB absorbance 405 nm | Potency, µM (highest dose often 114 µM), for inactives: top-dose activity change, negative = inhibition, actives largely listed as inhibitors | actives 3% (n = 360,000); also: nearly all actives have a fitted effect of over 60% in size
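TGR 20 nM + NADPH 100 uM (dispensed conc.), cpd preinc 15 min RT; start with NADPH (500 uM addition) then DTNB (15 mM addition). Kinetic TNB absorbance, 405 nm filter. Four-parameter Hill fit across titration.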
AmpC inh detg – blocks E. coli AmpC beta-lactamase in detergent assay; P00811; AmpC hydrolysis of nitrocefin, absorbance 480 nm, 0.01% Triton; Potency, µM (series often up to 114 µM), without a hit: at the top dose activity change, negative = inhibition, actives largely listed as inhibitors; actives 0.041% (n = 370,000);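 also: 0% = no-compound wells and -100% = no-enzyme wells; nearly all actives have a fitted effect of over 25% in size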
Target sequence (P00811 whole entry, looked up): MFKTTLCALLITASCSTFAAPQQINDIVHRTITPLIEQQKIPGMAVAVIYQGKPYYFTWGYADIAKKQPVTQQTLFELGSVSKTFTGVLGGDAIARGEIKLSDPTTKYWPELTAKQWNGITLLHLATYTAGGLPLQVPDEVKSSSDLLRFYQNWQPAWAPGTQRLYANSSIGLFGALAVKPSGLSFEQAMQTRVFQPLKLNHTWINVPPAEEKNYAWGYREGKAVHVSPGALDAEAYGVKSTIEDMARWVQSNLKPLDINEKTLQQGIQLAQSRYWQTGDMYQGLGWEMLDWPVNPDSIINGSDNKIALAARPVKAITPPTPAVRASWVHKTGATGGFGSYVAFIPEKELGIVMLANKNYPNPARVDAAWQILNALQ
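AmpC (5.3 nM in the dispensed reagent) in 20 mM phosphate pH 7.0 with 0.01% (detergent screen) or 0.0001% Triton X-100 was preincubated with compounds for 15 min at room temperature. Nitrocefin was then added from an 800 uM solution, and hydrolysis was followed at 480 nm.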
AmpC inh no detg – inhibitors of E. coli AmpC beta-lactamase without detergent; P00811; AmpC nitrocefin hydrolysis, absorbance 480 nm, 0.0001% Triton; Potency, µM (doses to about 57.1 µM), for inactives: at the highest dose activity change, negative = inhibition, hits mostly inhibitors; actives 0.52% (n = 330,000); AID 485341;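 also: plate controls were no compound for no effect and no enzyme for full effect; nearly all actives have a fitted effect of over 20% in size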
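AmpC (5.3 nM in the dispensed reagent) in 20 mM phosphate pH 7.0 with 0.01% (detergent screen) or 0.0001% Triton X-100 was preincubated with compounds for 15 min at room temperature. Nitrocefin was then added from an 800 uM solution, and hydrolysis was followed at 480 nm.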
* hit, by the source's call; [ ] = remark or other dose. An excerpt weighted towards active compounds, which were near 3.3% of everything screened. Calls follow the shape of the dose curve; as a rule, active = well fitted curve in the direction sought with a large enough effect; inconclusive = small, poorly fitted or top-dose-only effect, or another doubt; inactive = no such curve, though single readings can be large; an effect the other way counts as inactive or inconclusive. Unless noted, % is scaled to controls: 0 for no effect and ±100 for the full control effect; potency is read from the fitted curve at half-maximal effect.

What do the screens show for `CC(C)c1cc(C(=O)NCc2ccccc2)no1`?
Sm TGR inh: 11.3%; AmpC inh detg: 14.1%

What do the screens show for `O=c1cccccc1NCc1ccccc1`?
Sm TGR inh: 35.5µM*; AmpC inh detg: -0.2%; AmpC inh no detg: -18.5%

Results for Cc1cc(=O)[nH]c(N/N=C/c2cc(C)n(-c3ccccc3)c2C)n1 ?
Sm TGR inh: 31.6µM*; AmpC inh detg: 2.2%; AmpC inh no detg: 2.5%

Results for COc1cccc(-c2nnc(SCC(=O)NCc3ccc4c(c3)OCO4)n2Cc2ccco2)c1 ?
Sm TGR inh: 44.7µM*; AmpC inh detg: -9.9%; AmpC inh no detg: -17.7%

What do the screens show for `Nc1sc2c(c1C(=O)c1ccccc1)CCCC2`?
Sm TGR inh: inconclusive; AmpC inh detg: -13.5%; AmpC inh no detg: -40.2%

What do the screens show for `COc1ccc(CCNC(=O)/C=C/c2ccco2)cc1`?
Sm TGR inh: 10µM*; AmpC inh detg: inconclusive; AmpC inh no detg: -23.2%

What do the screens show for `Cc1cc(C(=O)CN2CC(C)OC(C)C2)c(C)n1-c1ccccc1` (stereo not drawn)?
Sm TGR inh: 44.7µM*; AmpC inh detg: inconclusive; AmpC inh no detg: 12.1%

Results for O=C(Cc1ccc(Cl)cc1)NCC(c1cccs1)S(=O)(=O)c1ccccc1 (stereo not drawn) ?
Sm TGR inh: 8.1%; AmpC inh detg: -5.0%

Results for Cc1cc(C)c2c(=O)cc(C(=O)Nc3ccccc3C(F)(F)F)oc2c1 ?
Sm TGR inh: 1.2%; AmpC inh detg: 9.4%

Results for COc1ccc(-c2cc(C(F)F)n3ncc(C(=O)n4ccnc4C)c3n2)cc1 ?
Sm TGR inh: 89.1µM*; AmpC inh detg: -13.8%; AmpC inh no detg: -10.7%

How did CCSc1ncc(Cl)c(C(=O)N2CCN(c3ccc(OC)cc3)CC2)n1 do in these assays?
Sm TGR inh: 0.4%; AmpC inh detg: -1.9%

Results for O=C(CN1C(=O)COc2ccc(S(=O)(=O)N3CCCCCC3)cc21)Nc1cccc(Cl)c1 ?
Sm TGR inh: -0.3%; AmpC inh detg: -8.9%

What do the screens show for `O=C(NCc1ccc2c(c1)CCN2C(=O)c1ccc(F)cc1)c1ccc(Br)o1`?
Sm TGR inh: -13.7%; AmpC inh detg: 4.8%

How did CCn1cc(C(=O)N2CCN(c3cc(C)ccc3C)CC2)c(=O)c2cc(S(=O)(=O)N3CCCCC3)ccc21 do in these assays?
Sm TGR inh: 1.7%; AmpC inh detg: 2.2%

How did Oc1ccc(/C=N/N2CCN(C3c4ccccc4-c4ccccc43)CC2)cc1O do in these assays?
Sm TGR inh: 10µM*; AmpC inh detg: 0.1%; AmpC inh no detg: -35.9%

What do the screens show for `CCn1ncc(Cl)c1C(=O)NC(C)c1ccccc1` (stereo not drawn)?
Sm TGR inh: -0.7%; AmpC inh detg: 2.0%; AmpC inh no detg: 0.355µM*

How did CC(=O)c1c(C)oc2c(Br)cc(NS(=O)(=O)c3ccc(Br)cc3)cc12 do in these assays?
Sm TGR inh: 5.62µM*; AmpC inh detg: 4.0%

What do the screens show for `COc1ccccc1C(=O)c1c(N)c(-c2nc(-c3ccccc3)cs2)c2ccccn12`?
Sm TGR inh: -0.8%; AmpC inh detg: 12.7%

How did CCOC(=O)CN1C(C(=O)c2ccccc2)=C(OC(=O)c2ccccc2)c2ccccc2S1(=O)=O do in these assays?
Sm TGR inh: -3.4%; AmpC inh detg: 1.7%

Results for COc1ccc(OC)c(/C=N/NC(=O)CCc2c(C)n[nH]c2C)c1 ?
Sm TGR inh: 9.4%; AmpC inh detg: -0.3%; AmpC inh no detg: -4.5%

How did CC(=O)c1cccc(NC(=O)CN2C(=O)c3cccnc3Sc3ccccc32)c1 do in these assays?
Sm TGR inh: 5.0%; AmpC inh detg: 1.2%

What do the screens show for `Cc1cc(C)c(NC(=O)C(C)n2nc(-c3ccc(C)c(C)c3)ccc2=O)c(C)c1` (stereo not drawn)?
Sm TGR inh: 1.1%; AmpC inh detg: 18.9%

How did COc1ccc(C(=O)NCC(c2ccco2)S(=O)(=O)c2cccs2)cc1 (stereo not drawn) do in these assays?
Sm TGR inh: 8.91µM*; AmpC inh detg: -0.6%

How did O=C(Nc1ccc(F)cc1C(F)(F)F)C1CCN(c2ncccn2)CC1 do in these assays?
Sm TGR inh: -2.7%; AmpC inh detg: 16.3%

Results for COc1ccccc1-c1cc(C(F)(F)F)nc(N2CCCC2)n1 ?
Sm TGR inh: 2.7%; AmpC inh detg: -1.8%; AmpC inh no detg: -8.0%

How did CCc1nn(CCCC(=O)NCc2ccc(OC)c(OC)c2)c(=O)c2cc3occc3n12 do in these assays?
Sm TGR inh: -31.0%; AmpC inh detg: inconclusive

Results for Cc1ccc(Cn2c(CCCNC(=O)c3ccco3)nc3ccccc32)cc1 ?
Sm TGR inh: 1.6%; AmpC inh detg: 0.7%

What do the screens show for `CCOC(=O)c1ccc(N2CCN(c3cc(Cl)ccc3C)CC2)c(NC(=O)Nc2cccc(OC)c2)c1`?
Sm TGR inh: 7.7%; AmpC inh detg: 4.2%

How did CC(C)OCCCNC(=O)c1nn(C)c2c1CSc1ccccc1-2 do in these assays?
Sm TGR inh: -19.9%; AmpC inh detg: 3.2%

How did CSc1ccc(C2c3[nH]c4ccccc4c3CCN2C(=O)CCC2CCCC2)cc1 (stereo not drawn) do in these assays?
Sm TGR inh: -1.5%; AmpC inh detg: -3.0%

Results for c1cncc(-c2nc(NCc3ccco3)c3ccccc3n2)c1 ?
Sm TGR inh: 25.1µM*; AmpC inh detg: -0.5%; AmpC inh no detg: -49.6%

What do the screens show for `COCCc1nn2c(=O)cc(COC(=O)c3ccc(OC)c(OC)c3)nc2s1`?
Sm TGR inh: -7.2%; AmpC inh detg: -0.4%

Results for COc1ccc(-c2cn(-c3ccc(C)cc3)c(S(=O)(=O)CC(=O)Nc3ccccc3)n2)cc1 ?
Sm TGR inh: -14.6%; AmpC inh detg: -5.4%

What do the screens show for `COc1ccc(Oc2coc3c(CN4CCOCC4)c(O)ccc3c2=O)cc1`?
Sm TGR inh: 44.7µM*; AmpC inh detg: 2.9%; AmpC inh no detg: -15.9%

How did CCOC(=O)C1CCCN(c2cc(NCCCO)c([N+](=O)[O-])c3nonc23)C1 (stereo not drawn) do in these assays?
Sm TGR inh: 0.0%; AmpC inh detg: -6.7%; AmpC inh no detg: 25.4%

What do the screens show for `COc1cc(-c2noc(C)c2C#Cc2ccc(N)cc2)cc(OC)c1OC`?
Sm TGR inh: -14.8%; AmpC inh detg: inconclusive; AmpC inh no detg: 93.9%

How did COc1ccc(NC(=O)NNC(=O)c2cc3ccccc3cc2O)cc1 do in these assays?
Sm TGR inh: 1.6%; AmpC inh detg: 0.9%; AmpC inh no detg: inconclusive

What do the screens show for `CC(=O)Nc1ccc(C(=O)CSc2nnc(-c3ccccc3)n2-c2ccccc2)cc1`?
Sm TGR inh: -1.3%; AmpC inh detg: 0.2%

Results for Cc1ccc(NC(=O)CCC(=O)N2Cc3ccccc3Oc3ncccc32)cc1 ?
Sm TGR inh: 1.1%; AmpC inh detg: 1.8%

How did CCCS(=O)(=O)NCCc1csc2nc(-c3ccc(OC)cc3)nn12 do in these assays?
Sm TGR inh: 3.1%; AmpC inh detg: 4.1%

How did Cc1cccc(N2C(=O)CC(Sc3nc(C)cc(C)n3)C2=O)c1 (stereo not drawn) do in these assays?
Sm TGR inh: 0.0%; AmpC inh detg: -8.1%; AmpC inh no detg: -10.3%

Bioassay records as filed in PubChem BioAssay.
